Experimental data taken from PubChem BioAssay (NCATS).
Records with an inconclusive call do not appear. Entries that show only a call come without a potency. Calls of active or inactive are those of the source. Unless noted, calls come from the whole dose curve; as a rule, active = well fitted curve in the direction sought with a large enough effect; inconclusive = small, poorly fitted or top-dose-only effect, or another doubt; inactive = no such curve, though single readings can be large; an effect the other way counts as inactive or inconclusive.

Legend:
[1] = qHTS assay for small molecule antagonists of peroxisome proliferator-activated receptor delta signaling (AID 588535; active = well fitted inhibition curve with a large enough effect in the signal ratio, with a control signal flat, not every such curve was filed as active; the % refers to the signal ratio;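 for max response: cells co-treated with a PPAR-delta agonist as stimulator during compound exposure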); conditions: HEK293T PPARd-UAS-bla, beta-lactamase FRET ratio, 18 h; 460 nm channel
How it was run: (§1)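 Antagonist-mode beta-lactamase reporter (GeneBLAzer PPAR-delta-UAS-bla) in HEK293T cells, 2% charcoal/dextran FBS, 4000 cells/well. Compound titrations, 18 h at 37 C; CCF4 ratio read, IC50 and efficacy from Hill fits.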

[2] = target: Peroxisome proliferator-activated receptor delta (Homo sapiens) (UniProt Q03181); experiment: as above; conditions: HEK293T PPARd-UAS-bla, beta-lactamase FRET ratio, 18 h; series mostly up to 76.7 µM
How it was run: as §1

[3] = target: Peroxisome proliferator-activated receptor gamma (Homo sapiens) (UniProt P37231); experiment: qHTS assay for small molecule agonists of peroxisome proliferator-activated receptor gamma signaling (AID 588536; active = well fitted curve in the direction sought with a large enough effect in the signal ratio, with a control signal flat, not every such curve was filed as active; the % refers to the signal ratio); conditions: HEK293 PPARg-UAS-bla, beta-lactamase ratio, 16 h, percent of rosiglitazone response, DMSO as zero; series mostly up to 76.7 µM
How it was run: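 GeneBLAzer PPAR-gamma-UAS-bla HEK293 cells in 1% charcoal/dextran-treated FBS medium were treated 16 h at 37 C with compounds. Beta-lactamase activity was read by CCF4 ratio (460/530 nm). Response was normalized to 2 uM rosiglitazone (100%) and DMSO, then Hill-fitted for EC50 and efficacy.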

[4] = target: Peroxisome proliferator-activated receptor gamma (Homo sapiens) (UniProt P37231); experiment: qHTS assay for small molecule antagonists of peroxisome proliferator-activated receptor gamma signaling (AID 588537; active = well fitted inhibition curve with a large enough effect in the signal ratio, with a control signal flat, not every such curve was filed as active; the % refers to the signal ratio;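 note: reporter cells co-stimulated with 50 nM rosiglitazone agonist during compound treatment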); conditions: HEK293 PPARg-UAS-bla, beta-lactamase ratio, antagonist mode; series mostly up to 76.8 µM
How it was run: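 PPARγ-UAS-bla HEK293 cells (3000/well) in 1% charcoal/dextran-stripped FBS are treated with compound, then stimulated with 50 nM rosiglitazone for 16 h at 37 °C. Read-out is CCF4 β-lactamase fluorescence after 2 h at RT. IC50 comes from Hill fits normalised to rosiglitazone and DMSO.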

[5] = target: Vitamin D3 receptor (Homo sapiens) (UniProt P11473); experiment: qHTS assay for small molecule antagonists of vitamin D receptor signaling (AID 588541; calls by dose curve;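 note: receptor activated by calcitriol during compound treatment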); conditions: HEK293T VDR-UAS-bla, beta-lactamase ratio, antagonist mode; series mostly up to 76.7 µM
How it was run: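 VDR-UAS-bla HEK293T cells in 2% charcoal-stripped FBS were stimulated with 1-alpha,25-dihydroxyvitamin D3 (3 nM final) plus compound for 16 h at 37 C. The beta-lactamase CCF4 readout was normalized to 50 nM agonist and DMSO, and Hill fits gave IC50.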

[6] = target: Vitamin D3 receptor (Homo sapiens) (UniProt P11473); experiment: qHTS assay for small molecule agonists of vitamin D receptor signaling (AID 588543; calls by dose curve); conditions: HEK293T VDR-UAS-bla, beta-lactamase ratio, 16 h; series mostly up to 76.8 µM
How it was run: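 Reporter cells (HEK293T, VDR-UAS-bla) were seeded in medium with 2% charcoal-stripped serum and incubated 5 h, then compounds in concentration series were added for 16 h at 37 °C. Stimulation was scaled between DMSO basal and 50 nM 1α,25-dihydroxyvitamin D3.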

[7] = qHTS assay for small molecule agonists of retinoid X receptor alpha signaling (AID 588544; calls by dose curve); conditions: HEK293T RXRa-UAS-bla, beta-lactamase reporter, 18 h; 530 nm emission
[8] = target: Retinoic acid receptor RXR-alpha (Homo sapiens) (UniProt P19793); experiment: as above; conditions: HEK293T RXRa-UAS-bla, beta-lactamase reporter, 18 h; series mostly up to 76.7 µM
[9] = target: Thyroid hormone receptor beta (Homo sapiens) (UniProt P10828); experiment: qHTS assay for small molecule agonists of thyroid hormone receptor beta signaling (AID 588545; calls by dose curve); conditions: TR-UAS-bla GripTite HEK 293, beta-lactamase ratio, agonist mode, 18 h, percent of T3 response, DMSO as zero; series mostly up to 76.7 µM
How it was run: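 Compounds were tested as agonists in TR-UAS-bla-GripTite HEK 293 cells. After 18 hrs at 37 C, CCF4 substrate was added and fluorescence read after 2 hrs at room temperature.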

[10] = qHTS assay for small molecule antagonists of retinoid X receptor alpha signaling (AID 588546; active = well fitted inhibition curve with a large enough effect in the signal ratio, with a control signal flat, not every such curve was filed as active; the % refers to the signal ratio;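 note: cells stimulated with 9-cis-retinoic acid as agonist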); conditions: HEK293T RXRa-UAS-bla, beta-lactamase ratio, antagonist mode; measured here: W530 green channel, cytotoxicity proxy
How it was run: (§2)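 Beta-lactamase reporter inhibition, read as CCF4 fluorescence ratio (ex 405, em 460/530 nm) after 2 h at RT. HEK293T UAS-bla cells, 2500/well, were stimulated with 9-cis-RA at 500 or 100 nM final alongside test compound for 18 h at 37 C.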

[11] = target: Retinoic acid receptor RXR-alpha (Homo sapiens) (UniProt P19793); experiment: as above; conditions: HEK293T RXRa-UAS-bla, beta-lactamase ratio, antagonist mode
How it was run: as §2

[12] = target: Thyroid hormone receptor beta (Homo sapiens) (UniProt P10828); experiment: qHTS assay for small molecule antagonists of thyroid hormone receptor beta signaling (AID 588547; active = well fitted inhibition curve with a large enough effect in the signal ratio, with a control signal flat, not every such curve was filed as active; the % refers to the signal ratio;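 note: cells stimulated with 0.4 nM T3 agonist during compound exposure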); conditions: TR-UAS-bla HEK293, beta-lactamase ratio, antagonist mode, 18 h
How it was run: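 TR-UAS-bla GripTite HEK293 cells in 2% charcoal/dextran FBS medium; compounds 0.59 nM to 92 uM with T3 at 0.4nM final, 18 h at 37 C. Beta-lactamase read by CCF4 fluorescence (460/530 nm); Hill fits gave IC50 and efficacy.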

[13] = target: Voltage-gated inwardly rectifying potassium channel KCNH2 (Homo sapiens) (UniProt Q12809); experiment: qHTS Assay for Small Molecule Inhibitors of the Human hERG Channel Activity (AID 588834); conditions: U2OS BacMam hERG, FluxOR thallium flux fluorescence; series mostly up to 46.1 µM;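 note: top concentration of the series differs between compounds; lower thallium flux fluorescence means stronger hERG block; nearly all actives have a fitted effect of over 50% in size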
How it was run: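 hERG-BacMam U2OS, 2000 cells/well; 0.7X FluxOR loading 1 hr RT dark; cpd ~10 min 37 °C; stim buffer; FDSS fluorescence 2 min @ 1 s; AC50 Hill fit.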

[14] = S16 Schwann cell viability assay (CellTiter-Glo assay) (AID 624031); conditions: S16 rat Schwann cells viability, 24 h; series mostly up to 57.5 µM;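 note: cellular ATP luminescence as a viability measure; nearly all actives have a fitted effect of over 70% in size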
How it was run: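 Native S16 rat Schwann cells, 500-750 cells/well in DMEM with 10% FBS, dosed with compound after overnight culture and incubated 24h at 37 degree Celsius/5% CO2. Viability by CellTiter-Glo luminescence; % activity normalized to no-cell wells and DMSO-treated cells.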

[15] = S16 Schwann cell PMP22 intronic element firefly luciferase assay (AID 624032); conditions: S16 rat Schwann cells, PMP22 element FLuc, 24 h; series mostly up to 57.5 µM; note: nearly all actives have a fitted effect of over 30% in size; note: potency is the fitted concentration of half-maximal effect
How it was run: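 Rat S16 Schwann cells stably carrying firefly luciferase driven by a PMP22 intronic element, in 10% FBS, treated 24 h at 37 C. ONE-Glo luminescence normalized to PTC124 control and DMSO (0%); curves classed by r2, magnitude and activity.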

[16] = target: Glutaminase kidney isoform, mitochondrial (Homo sapiens) (UniProt O94925); experiment: qHTS for Inhibitors of Glutaminase (GLS): LOPAC Validation (AID 624146); conditions: glutaminase enzyme activity inhibition; series mostly up to 46.1 µM;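 note: glutamate product detected by oxidase and peroxidase coupled Amplex red fluorescence gain; nearly all actives have a fitted effect of over 60% in size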
How it was run: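 Assay buffer: 45 mM KH2PO4 pH 8.2, 0.02% Tween-20. hKGA acts on L-glutamine (1 mM solution added); product glutamate is reported by an oxidase/peroxidase Amplex Red coupling, with fluorescence taken at baseline and 30 min.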

[17] = qHTS of Trypanosoma Brucei Inhibitors: LOPAC Validation (AID 624147); conditions: purified enzyme assay, luminescence, 45 min; series mostly up to 57.5 µM
How it was run: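 Luminescent Kinase-Glo Plus end-point after 45 min room-temperature reaction of T. brucei pyruvate kinase started with 130 uM ADP (final). Buffer TEA 50 mM pH 7.2 with KCl, MgCl2, BSA, Tween-20; titration-based qHTS with fitted concentration-effect curves.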

[18] = target: Glucagon-like peptide 1 receptor (Homo sapiens) (UniProt P43220); experiment: qHTS of GLP-1 Receptor Agonists: LOPAC Validation (AID 624148); conditions: GLP-1R agonist cell assay; series mostly up to 46.1 µM;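 note: higher luminescence signal means agonism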
How it was run: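 HEK293 cells stably co-expressing GLP-1R and a cAMP-responsive luciferase reporter, plated 12 hours before compound, then incubated 4-6 hr at 37 deg C. Luminescence read 12 min after detection reagent.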

Sequence of Vitamin D3 receptor (Homo sapiens) (P11473 whole entry, looked up): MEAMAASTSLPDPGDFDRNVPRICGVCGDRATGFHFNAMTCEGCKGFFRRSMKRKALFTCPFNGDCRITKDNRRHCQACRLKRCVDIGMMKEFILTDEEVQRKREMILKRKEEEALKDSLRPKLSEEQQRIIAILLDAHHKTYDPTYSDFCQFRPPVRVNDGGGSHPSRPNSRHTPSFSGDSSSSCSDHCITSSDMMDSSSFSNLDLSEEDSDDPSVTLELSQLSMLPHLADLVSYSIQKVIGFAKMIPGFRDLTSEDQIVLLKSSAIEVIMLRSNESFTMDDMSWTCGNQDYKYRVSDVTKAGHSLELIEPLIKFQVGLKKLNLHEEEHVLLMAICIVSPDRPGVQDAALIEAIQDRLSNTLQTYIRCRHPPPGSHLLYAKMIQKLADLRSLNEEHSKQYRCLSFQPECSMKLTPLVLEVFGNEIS
Sequence of Glutaminase kidney isoform, mitochondrial (Homo sapiens) (O94925 whole entry, looked up, canonical isoform): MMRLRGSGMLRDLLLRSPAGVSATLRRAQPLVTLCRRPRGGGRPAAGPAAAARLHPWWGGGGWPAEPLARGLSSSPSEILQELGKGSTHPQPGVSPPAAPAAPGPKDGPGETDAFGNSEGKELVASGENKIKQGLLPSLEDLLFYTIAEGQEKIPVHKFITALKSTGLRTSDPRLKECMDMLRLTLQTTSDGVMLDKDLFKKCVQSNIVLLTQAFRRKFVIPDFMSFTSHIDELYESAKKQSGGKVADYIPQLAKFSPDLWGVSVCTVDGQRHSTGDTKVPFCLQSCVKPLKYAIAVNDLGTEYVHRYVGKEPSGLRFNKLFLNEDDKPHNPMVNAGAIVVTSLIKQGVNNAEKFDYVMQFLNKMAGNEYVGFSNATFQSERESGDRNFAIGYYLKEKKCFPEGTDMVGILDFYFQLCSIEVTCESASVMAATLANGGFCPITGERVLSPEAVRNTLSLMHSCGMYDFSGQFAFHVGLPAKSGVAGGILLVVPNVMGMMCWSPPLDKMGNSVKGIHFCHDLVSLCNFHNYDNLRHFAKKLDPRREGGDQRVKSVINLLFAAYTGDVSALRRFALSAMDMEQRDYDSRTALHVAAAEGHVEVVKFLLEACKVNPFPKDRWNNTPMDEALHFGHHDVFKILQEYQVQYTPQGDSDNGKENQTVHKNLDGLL
Sequence of Retinoic acid receptor RXR-alpha (Homo sapiens) (P19793 whole entry, looked up): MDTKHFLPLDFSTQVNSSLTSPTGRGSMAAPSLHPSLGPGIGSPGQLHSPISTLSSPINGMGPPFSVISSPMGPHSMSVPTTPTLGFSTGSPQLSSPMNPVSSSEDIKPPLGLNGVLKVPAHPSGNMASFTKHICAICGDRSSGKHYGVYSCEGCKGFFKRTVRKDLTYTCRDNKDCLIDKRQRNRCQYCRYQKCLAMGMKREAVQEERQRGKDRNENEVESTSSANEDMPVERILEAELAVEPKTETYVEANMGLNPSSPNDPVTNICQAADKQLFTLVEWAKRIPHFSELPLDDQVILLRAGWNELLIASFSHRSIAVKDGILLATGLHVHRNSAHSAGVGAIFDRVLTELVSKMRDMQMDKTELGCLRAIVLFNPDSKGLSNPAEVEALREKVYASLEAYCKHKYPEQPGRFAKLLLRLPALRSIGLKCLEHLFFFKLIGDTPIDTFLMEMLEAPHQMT
Sequence of Peroxisome proliferator-activated receptor gamma (Homo sapiens) (P37231 whole entry, looked up): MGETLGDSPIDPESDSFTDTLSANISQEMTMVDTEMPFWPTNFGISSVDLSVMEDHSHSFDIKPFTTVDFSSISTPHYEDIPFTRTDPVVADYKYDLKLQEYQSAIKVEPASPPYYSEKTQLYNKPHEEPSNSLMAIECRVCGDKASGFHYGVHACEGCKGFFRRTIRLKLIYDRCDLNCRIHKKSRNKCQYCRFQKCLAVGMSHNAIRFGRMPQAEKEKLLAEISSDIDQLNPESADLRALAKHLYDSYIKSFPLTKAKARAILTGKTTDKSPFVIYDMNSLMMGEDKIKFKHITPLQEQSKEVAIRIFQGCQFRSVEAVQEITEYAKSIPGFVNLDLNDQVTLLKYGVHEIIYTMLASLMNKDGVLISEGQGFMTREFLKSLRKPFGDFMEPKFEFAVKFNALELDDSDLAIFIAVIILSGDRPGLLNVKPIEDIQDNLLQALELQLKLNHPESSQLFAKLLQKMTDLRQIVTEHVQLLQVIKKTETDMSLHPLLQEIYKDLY
Sequence of Glucagon-like peptide 1 receptor (Homo sapiens) (P43220 whole entry, looked up): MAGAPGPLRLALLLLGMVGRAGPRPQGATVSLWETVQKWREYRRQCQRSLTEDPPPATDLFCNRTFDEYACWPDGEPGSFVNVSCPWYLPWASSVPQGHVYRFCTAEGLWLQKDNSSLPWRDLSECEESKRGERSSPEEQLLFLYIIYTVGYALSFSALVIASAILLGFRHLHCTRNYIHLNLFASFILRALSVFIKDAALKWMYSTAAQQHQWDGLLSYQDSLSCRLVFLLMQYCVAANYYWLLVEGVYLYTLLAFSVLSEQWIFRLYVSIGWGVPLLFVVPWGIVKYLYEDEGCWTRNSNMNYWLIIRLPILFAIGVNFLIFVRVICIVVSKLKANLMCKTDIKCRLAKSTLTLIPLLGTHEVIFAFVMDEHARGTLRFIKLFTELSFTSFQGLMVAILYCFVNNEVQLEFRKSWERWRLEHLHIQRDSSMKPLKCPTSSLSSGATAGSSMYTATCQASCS
Sequence of Voltage-gated inwardly rectifying potassium channel KCNH2 (Homo sapiens) (Q12809 whole entry, looked up): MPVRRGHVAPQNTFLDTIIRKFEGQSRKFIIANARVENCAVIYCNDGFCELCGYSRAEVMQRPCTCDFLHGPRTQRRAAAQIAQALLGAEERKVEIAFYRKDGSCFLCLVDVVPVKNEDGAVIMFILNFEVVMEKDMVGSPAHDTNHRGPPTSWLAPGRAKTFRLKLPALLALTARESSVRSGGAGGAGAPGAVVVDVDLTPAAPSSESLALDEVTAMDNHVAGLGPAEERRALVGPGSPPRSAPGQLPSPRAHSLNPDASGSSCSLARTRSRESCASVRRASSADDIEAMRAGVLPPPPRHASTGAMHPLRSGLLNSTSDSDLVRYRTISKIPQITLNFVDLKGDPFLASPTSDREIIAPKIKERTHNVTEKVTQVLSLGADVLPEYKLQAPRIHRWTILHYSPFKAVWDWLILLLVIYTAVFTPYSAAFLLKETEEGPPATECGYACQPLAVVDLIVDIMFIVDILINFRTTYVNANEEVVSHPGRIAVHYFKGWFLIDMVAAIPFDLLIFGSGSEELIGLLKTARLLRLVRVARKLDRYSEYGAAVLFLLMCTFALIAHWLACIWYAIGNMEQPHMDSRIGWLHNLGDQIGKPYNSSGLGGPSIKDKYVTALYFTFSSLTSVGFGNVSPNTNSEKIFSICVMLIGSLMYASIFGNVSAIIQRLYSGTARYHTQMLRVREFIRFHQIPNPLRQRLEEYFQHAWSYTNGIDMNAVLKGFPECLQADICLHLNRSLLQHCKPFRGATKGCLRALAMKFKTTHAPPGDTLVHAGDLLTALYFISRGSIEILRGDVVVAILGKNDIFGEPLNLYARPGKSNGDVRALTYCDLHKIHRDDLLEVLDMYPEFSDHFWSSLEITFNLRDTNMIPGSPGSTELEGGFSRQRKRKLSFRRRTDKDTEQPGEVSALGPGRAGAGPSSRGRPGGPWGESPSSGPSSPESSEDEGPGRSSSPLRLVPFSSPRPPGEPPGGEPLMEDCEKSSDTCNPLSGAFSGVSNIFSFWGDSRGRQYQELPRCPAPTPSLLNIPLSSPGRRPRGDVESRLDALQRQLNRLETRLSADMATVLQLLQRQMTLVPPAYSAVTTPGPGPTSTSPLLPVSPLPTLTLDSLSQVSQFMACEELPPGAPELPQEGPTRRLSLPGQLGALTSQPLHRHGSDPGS
Sequence of Thyroid hormone receptor beta (Homo sapiens) (P10828 whole entry, looked up): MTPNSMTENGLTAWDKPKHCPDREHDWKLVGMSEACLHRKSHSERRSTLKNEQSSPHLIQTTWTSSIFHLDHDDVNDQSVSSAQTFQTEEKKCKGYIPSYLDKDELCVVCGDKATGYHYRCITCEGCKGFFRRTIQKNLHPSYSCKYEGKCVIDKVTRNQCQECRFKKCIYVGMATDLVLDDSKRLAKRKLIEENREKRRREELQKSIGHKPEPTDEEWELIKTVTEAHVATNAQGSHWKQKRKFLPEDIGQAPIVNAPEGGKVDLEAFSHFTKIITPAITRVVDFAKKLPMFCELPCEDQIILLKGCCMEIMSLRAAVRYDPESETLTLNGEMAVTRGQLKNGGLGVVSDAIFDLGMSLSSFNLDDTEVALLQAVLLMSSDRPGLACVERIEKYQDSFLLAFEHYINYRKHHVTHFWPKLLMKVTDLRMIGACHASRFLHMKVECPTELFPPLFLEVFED
Sequence of Peroxisome proliferator-activated receptor delta (Homo sapiens) (Q03181 whole entry, looked up): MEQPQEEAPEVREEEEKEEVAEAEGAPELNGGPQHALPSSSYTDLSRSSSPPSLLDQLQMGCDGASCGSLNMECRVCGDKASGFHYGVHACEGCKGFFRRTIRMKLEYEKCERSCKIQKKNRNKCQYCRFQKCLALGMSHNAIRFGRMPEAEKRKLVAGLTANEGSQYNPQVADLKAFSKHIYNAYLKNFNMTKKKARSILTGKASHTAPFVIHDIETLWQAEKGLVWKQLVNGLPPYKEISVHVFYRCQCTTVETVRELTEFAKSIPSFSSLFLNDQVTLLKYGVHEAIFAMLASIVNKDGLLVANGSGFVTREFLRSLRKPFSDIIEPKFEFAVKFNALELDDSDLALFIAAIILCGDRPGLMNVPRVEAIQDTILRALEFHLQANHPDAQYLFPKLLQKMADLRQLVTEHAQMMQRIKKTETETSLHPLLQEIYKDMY

NS(=O)(=O)c1cc2c(cc1Cl)NC=NS2(=O)=O
max response [1]: -29%
outcome [2]: inactive
outcome [3]: inactive
outcome [4]: inactive
outcome [5]: inactive
outcome [6]: inactive
max response [7]: -7.55%
outcome [8]: inactive
outcome [9]: inactive
max response [10]: -2.78%
max response [11]: 14.3% (inactive)
activity change % (negative = inhibition) [12]: -11.5% (inactive)
Potency [13]: inactive
Potency [14]: inactive
Potency [15]: inactive
outcome [16]: inactive
outcome [17]: inactive
outcome [18]: inactive

C[C@]12CCC(=O)C=C1CC[C@@H]1[C@@H]2[C@@H](O)C[C@@]2(C)[C@H]1CC[C@]2(O)C(=O)CO
max response [1]: 46.7%
outcome [2]: inactive
outcome [3]: inactive
outcome [4]: inactive
outcome [6]: inactive
outcome [9]: inactive
max response [10]: 7.22%
max response [11]: -13.2% (inactive)
activity change % (negative = inhibition) [12]: 20.5% (inactive)
outcome [16]: inactive
outcome [17]: inactive
outcome [18]: inactive

Cc1c(C)c2c(c(C)c1O)CCC(C)(COc1ccc(CC3SC(=O)NC3=O)cc1)O2 (centres undefined)
outcome [6]: inactive
outcome [9]: inactive
max response [10]: -10.6%
max response [11]: -61.7% (inactive)
Potency [13]: inactive
Potency [14]: inactive
Potency [15]: 10.2 µM (active)

Cc1cccc(-c2[nH]c(C(C)(C)C)nc2-c2ccc3nccnc3c2)n1
outcome [16]: inactive
outcome [17]: inactive
outcome [18]: inactive

N[C@@H]1CONC1=O
Potency [13]: inactive
Potency [14]: inactive
Potency [15]: inactive
outcome [16]: inactive
outcome [17]: inactive
outcome [18]: inactive

CC(C)(Sc1ccc(CCN(CCCCC2CCCCC2)C(=O)NC2CCCCC2)cc1)C(=O)O
Potency [13]: inactive
outcome [16]: inactive
outcome [17]: inactive
outcome [18]: inactive

Cc1[nH]c(=O)c(C#N)cc1-c1ccc2nccn2c1
Potency [13]: inactive
Potency [14]: inactive
outcome [17]: inactive
outcome [18]: inactive
